Screening data (PubChem BioAssay)
Only a sample is shown.
aSyn 5UTR act: Activators via SNCA 5'UTR binding, MLPCN; activity score, % (tested at 7.5 µM), hits read low; AID 1814; alpha-synuclein 5'UTR reporter, activators screen; hit rate 7.1% among 300,000; in the data active means activity score below about -60%
Of the large screens only hits and unclear results are named; the others gave an inactive call.

c1ccc(-c2ccc(CN3CCSCC3)cc2)cc1	aSyn 5UTR act -88
CC(C)=C1C2C=CC1C1C(=O)N(c3ccc4c(c3)OCO4)C(=O)C21 (stereo not given)	aSyn 5UTR act -86
O=C(N/N=C/c1cccc([N+](=O)[O-])c1)c1c[nH]c2ccccc12	aSyn 5UTR act -124
c1ccc(-c2nc3ccccc3[nH]2)nc1	aSyn 5UTR act -81
COc1ccc(C(=O)NCCSC2CCCCC2)cc1	aSyn 5UTR act -159
CC(C)Sc1nc(NCc2ccco2)c2c3c(sc2n1)COC(C)(C)C3	aSyn 5UTR act -84.9
CCC1CCC(C(=O)NC(C(=O)Nc2ccc3c(c2)OCCO3)C(C)C)CC1 (stereo not given)	aSyn 5UTR act -84
O=C(CSc1nnc(-c2cccnc2)o1)Nc1cccc(Cl)c1	aSyn 5UTR act -119
Cc1cccc2c1OCC/C2=N\NC(=O)COc1ccccc1	aSyn 5UTR act -86
O=C(NCc1ccccn1)C(=O)Nc1ccccc1	aSyn 5UTR act -150
O=C(CSc1ncnc2sc3c(c12)CCCC3)c1ccccc1	aSyn 5UTR act -76.9
Fc1cc(Cl)c(OCc2noc(-c3ccsc3)n2)c(Cl)c1	aSyn 5UTR act -81
O=C(CSc1nc2ccccc2o1)Nc1ccc(N2CCOCC2)c(Cl)c1	aSyn 5UTR act -165
Cc1ccccc1N=C1NN=C(c2ccccc2F)CS1	aSyn 5UTR act -171.3
CN1CCN(/N=C/c2ccc(-c3ccccc3)cc2)CC1	aSyn 5UTR act -133
C(/C=C/c1ccco1)=N/N1CCN(c2ccccc2)CC1	aSyn 5UTR act -189
COc1ccccc1CN1CC(C(=O)NCc2c(F)ccc(C)c2F)CCC1=O (stereo not given)	aSyn 5UTR act -72
O=C(CSc1ncnc2ccccc12)c1cccs1	aSyn 5UTR act -137
Cc1ccc(SCCC(=O)N2CCC(C)CC2)cc1	aSyn 5UTR act -92
CCN1C(=O)/C(=C/c2nc3ccccc3c(=O)n2-c2ccccc2)c2ccccc21	aSyn 5UTR act -104
C/C(CC(C)C)=N\NC(=O)Nc1ccccc1	aSyn 5UTR act -69
Cc1ccc(-c2cc(=O)c3ccccc3[nH]2)cc1	aSyn 5UTR act -77.0
Cc1ccccc1NC(=O)CSc1nc2ccccc2o1	aSyn 5UTR act -157.9
CCSc1ncc(/C=N/Nc2ccccc2)n1C	aSyn 5UTR act -109
Oc1ccc(/C=N/NC(=S)Nc2cccnc2)cc1O	aSyn 5UTR act -141
O=C(N/N=C\c1cc2c(cc1Cl)OCO2)c1cccs1	aSyn 5UTR act -67
O=C(Cn1sc2ccccc2c1=O)NC12CC3CC(CC(C3)C1)C2	aSyn 5UTR act -92
C/C(=N/NC(=O)c1ccoc1C)C12CC3CC(CC(C3)C1)C2	aSyn 5UTR act -158
COc1ccc2[nH]cc(C(=O)NCCc3ccccc3)c(=O)c2c1	aSyn 5UTR act -71
Cc1ccc(-c2nc3ccccn3c2C=O)cc1	aSyn 5UTR act -107.9
CSc1ccccc1NC(=O)CSCc1ccc(C)cc1	aSyn 5UTR act -113
COc1cccc([C@@H]2Oc3ccc(OC)cc3C(=O)[C@H]2O)c1	aSyn 5UTR act -138
COc1ccc(/C(=N/Nc2ncnc3ccccc23)C(=O)O)cc1	aSyn 5UTR act -79
CCC(=O)n1nc(-c2ccc(Cl)cc2)nc1NCc1ccccc1	aSyn 5UTR act -93.3
CC(=O)NC(c1ccc(Cl)cc1Cl)c1ccc2cccnc2c1O (stereo not given)	none
COc1ccc(CN=C2NN=C(c3ccc(Cl)cc3)CS2)cc1	aSyn 5UTR act -103.3
O=c1c(-c2ccc3c(c2)OCCO3)coc2c(CN3CCOCC3)c(O)ccc12	aSyn 5UTR act -94
N#Cc1cc2cc3c(cc2nc1N1CCCCC1)OCCO3	aSyn 5UTR act -222
COC(=O)c1sccc1NC(=O)/C=C/c1ccc(Cl)cc1	aSyn 5UTR act -197.4
Cc1ccc(SCCN2CCC(C)CCC2=O)cc1 (stereo not given)	aSyn 5UTR act -153
Cn1c(-c2cccs2)nc2ccccc21	aSyn 5UTR act -93
CCN(CC)c1ccc(NC(=O)c2ccc(Br)o2)cc1	aSyn 5UTR act -151
COc1ccc2[nH]c(C(=O)NCCc3ccccc3)cc2c1	aSyn 5UTR act -92
Cc1cc(-c2onc3ccc(Cl)cc23)ccc1O	aSyn 5UTR act -91
O=C(Cn1nnc(-c2ccc(NC(=O)c3ccccc3F)cc2)n1)NCc1ccc(F)cc1	aSyn 5UTR act -66
O=Cc1cc(N=Nc2ccccc2Cl)ccc1O	aSyn 5UTR act -111
Cc1cc(N)n2ncc(-c3ccc(F)cc3)c2n1	aSyn 5UTR act -104
O=C(NCCO)c1ccc2c3n(nc2c1)-c1ccccc1CO3	aSyn 5UTR act -105
c1ccc(-c2csc(Nc3ccccn3)n2)cc1	aSyn 5UTR act -107.3
COc1ccc(NC(=O)Nc2nnc(-c3ccccc3F)s2)cc1	aSyn 5UTR act -134
Cc1cc(C(=O)CSc2nnnn2-c2ccccc2)c(C)n1CC1CCCO1 (stereo not given)	aSyn 5UTR act -104.9
Cc1ccc(C(=O)NCc2ccc3c(c2)CCO3)cc1C	aSyn 5UTR act -96.3
O=C(Nc1cccc(O)c1)c1ccc(Br)c(S(=O)(=O)N2CCCCC2)c1	aSyn 5UTR act -70
CCn1nc(NC(=O)C2CCCO2)c2cc3cc(C)ccc3nc21 (stereo not given)	aSyn 5UTR act -90
Cc1cc(CNC(=O)c2cc(COc3ccc(F)c(F)c3)on2)nn1C	aSyn 5UTR act -124
Cc1ccc(F)cc1NC(=O)CCc1c(C)nn(-c2ccc(N3CCCCC3)nn2)c1C	aSyn 5UTR act -82
CC(C)c1ccccc1NC(=O)COC(=O)CCN1C(=O)/C(=C\C=C\c2ccccc2)SC1=S	none
CC(C)CCNC(=O)c1ccc(-c2ccccc2)cc1	aSyn 5UTR act -106.8
COc1ccccc1/C=C/C1(C(=O)NC2CCCC2)CC(=O)N1c1ccccc1 (stereo not given)	aSyn 5UTR act -138
O=C1c2ccccc2NC(c2ccccc2Cl)N1N=C1CCCCCC1 (stereo not given)	aSyn 5UTR act -178.7
Cc1csc(N/N=C/c2ccc([N+](=O)[O-])cc2)n1	aSyn 5UTR act -148
Cc1cnc(NC(=O)CCc2ccccc2)s1	aSyn 5UTR act -383
Oc1ccc(-c2nnc(SCC3CCCCC3)o2)cc1	aSyn 5UTR act -132
COc1cccc(/C=N/NC(=O)c2cc(-c3cccn3C)n[nH]2)c1O	none
COC(=O)c1cc(NC(=O)/C=C/c2ccccc2)ccc1O	aSyn 5UTR act -140.5
Cc1ccc(CN(C(=O)c2cc3ccccc3oc2=O)C2CCS(=O)(=O)C2)cc1 (stereo not given)	aSyn 5UTR act -104.1
O=C(/C=C/c1ccc2ccccc2n1)c1cc(Cl)ccc1O	aSyn 5UTR act -69
COc1ccc2cc3c(N)nn(C(=O)c4ccccc4Cl)c3nc2c1	none
O=C(N/N=C/c1ccc(-n2ccnc2)cc1)c1cccs1	aSyn 5UTR act -78
CN(C)CCCNc1oc(/C=C/c2ccccc2)nc1C#N	aSyn 5UTR act -88
CC(=O)Nc1cccc(C(=O)/C=C/c2ccc(Br)cc2)c1	aSyn 5UTR act -76
COc1cc(/C=N/N=C2/NC(=O)C(CC(=O)O)S2)ccc1OCc1cccc(Cl)c1 (stereo not given)	aSyn 5UTR act -185
CN(C)CCCN(C(=O)c1ccc(S(=O)(=O)N2CCc3ccccc3C2)cc1)c1nc2ccc(F)cc2s1	none
Cn1c(-c2ccc(C=O)s2)nc2ccccc21	aSyn 5UTR act -123
CCc1ccc(NC(=S)NC(=O)CC(C)C)cc1	aSyn 5UTR act -154
O=c1c2ccccc2nc(COc2ccccc2)n1/N=C/c1ccco1	aSyn 5UTR act -86
O=C(COC(=O)CCN1C(=O)/C(=C\C=C\c2ccccc2)SC1=S)Nc1ccc(Br)cc1	none
O=C(CSc1nnc(SCc2cccc3ccccc23)s1)N/N=C/c1c[nH]c2ccccc12	aSyn 5UTR act -78.2
CC(C)OC(=O)CSc1nc(N)c(C#N)cc1C#N	aSyn 5UTR act -118
O=C(Oc1ccccc1)N1CCN(c2ccccc2F)CC1	aSyn 5UTR act -65
O=C(NC1=NCCS1)c1ccc(-c2ccc(Cl)cc2)o1	aSyn 5UTR act -191.3
O=C(/C=C/c1ccccc1[N+](=O)[O-])Nc1cccnc1	aSyn 5UTR act -123
